# Source: the supplement of paper PMC3334620
# Whole data set: some 33,000 sequences, median “E-score (-0.5 to 0.5)” near -0.013, cut for the highest 2% near 0.3. Shown is part of a subset that was picked to be rich in the highest values.
# Target: T1, Msn1 (UniProt P22148)
# T1 sequence: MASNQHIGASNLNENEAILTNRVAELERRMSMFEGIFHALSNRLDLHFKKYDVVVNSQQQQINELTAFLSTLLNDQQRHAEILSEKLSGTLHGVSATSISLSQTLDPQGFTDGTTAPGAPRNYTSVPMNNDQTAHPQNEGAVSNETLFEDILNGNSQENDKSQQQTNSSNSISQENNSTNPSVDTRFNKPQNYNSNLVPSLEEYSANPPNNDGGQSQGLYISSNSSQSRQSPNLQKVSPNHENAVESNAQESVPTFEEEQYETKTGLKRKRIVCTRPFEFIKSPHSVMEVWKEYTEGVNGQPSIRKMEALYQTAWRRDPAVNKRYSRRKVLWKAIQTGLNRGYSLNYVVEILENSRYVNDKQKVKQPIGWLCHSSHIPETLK
# Experiment: PBM E-score (8-mer binding enrichment) (E-score (-0.5 to 0.5)); higher = stronger / more preferred TF binding
# Settings: protein concentration: 200 nM; construct: GST-full length
# Description: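 Universal 'all 10-mer' protein binding microarrays (Agilent AMADID 015681) probed with GST-tagged S. cerevisiae TFs (full-length or DBD) made by in vitro transcription/translation (PURExpress), about 100-200 nM. Bound TF was detected with fluorescent anti-GST. Each ungapped 8-mer (which stands for itself and its reverse complement) is scored by the PBM enrichment score (E-score), a modified Wilcoxon-Mann-Whitney statistic from -0.5 to +0.5, computed with the Universal PBM Analysis Suite. Scale: above 0.35 generally sequence-specific binding.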
row,Sequence,PBM E-score
1,GCTCTCAC,-0.29
2,CTTTTGTA,0.3
3,CTTTTGTC,0.455
4,ACGAGCGT,-0.173
5,CGACATCC,0.0825
6,AACAGAGT,0.128
7,GGAGCGAA,0.0407
8,CGATTTGA,-0.163
9,GGAGGAGA,-0.179
10,CAGAAGTA,0.104
11,TGCGACCA,0.0994
12,CGTTTGTC,0.44
13,CCCCAATA,-0.122
14,CTGTCACA,0.0788
15,TATGTCGA,0.289
16,ATCCCTGC,-0.24
17,CATAGATC,0.0219
18,ACACATTG,0.171
19,ATAGGTTG,-0.0907
20,AATTGGAC,0.342
21,CGACATTA,0.386
22,GAATGTAA,-0.0699
23,CAGTACAA,0.262
24,GTGTCCCA,0.439
25,GATTGTAA,0.0176

row,Sequence,PBM E-score
1,CTGTACCC,-0.0861
2,ACATTTCT,0.204
3,GCGGACAC,0.162
4,GAAATGAC,0.216
5,CGTCTAAA,-0.0424
6,TGACACAA,0.183
7,CCATATTC,-0.0353
8,CCTGTCCC,0.282
9,GAAGGTGA,-0.0331
10,GCAAGAAA,0.0128
11,AATCTGGG,-0.203
12,AATAGACA,0.259
13,CACATGAA,0.0613
14,GCTCTGCC,-0.281
15,ACGGGAGG,-0.268
16,AAGACACT,0.163
17,CACAGGAA,0.0261
18,ATTTAGAG,0.0544
19,CCACAAAA,0.0569
20,CTTGTCAC,0.296
21,CGTCCCTA,-0.0646
22,CTAGACAG,0.00829
23,GCACCCGC,-0.163
24,AGGACTAC,-0.122
25,GCCATTGA,0.00063

row,Sequence,PBM E-score
1,AGAAATCC,-0.0711
2,ATCGTGCC,0.0402
3,AGCAAAAT,0.174
4,ACTGTCCC,0.127
5,TCGACACA,0.133
6,ATTGAGAG,-0.0651
7,ATTTCCTG,0.206
8,CATGACAG,0.13
9,GTGTCCAA,0.389
10,ACAAATTG,0.301
11,AATTTGTC,0.488
12,GCTTGTCA,0.209
13,CCTTTCGC,-0.146
14,AAATTTGG,0.104
15,ACGAGCTG,0.0278
16,GGGTACAA,0.198
17,TAAGTCCA,0.26
18,CTGTCCCA,0.281
19,GAGGGTAC,-0.202
20,GATAGGCA,-0.0844
21,CACAAGAA,0.105
22,GACACATA,0.361
23,CCGATTTA,0.109
24,CAAGGACA,0.484
25,TAGACACA,0.163

row,Sequence,PBM E-score
1,GACGCGAA,0.0618
2,CAATTCAG,0.0996
3,ACTGTCCA,0.0386
4,ACGAGGAT,-0.178
5,ACACATGT,0.238
6,GCATATTA,0.0109
7,AATATTAG,0.131
8,AGTTATTA,0.0736
9,CCCGTCGC,-0.27
10,GACGACAA,0.299
11,CGTCTCAA,0.00785
12,ATAGTGGA,0.0789
13,ACAAATAT,0.404
14,ACATTAAC,0.254
15,CACAAGAC,-0.118
16,AGTGGACA,0.389
17,ATGTACGA,0.215
18,AATGTGTC,0.3
19,CTGTCATC,0.0737
20,ACTTCGCT,-0.0222
21,AGTGACAA,0.302
22,AGGACAGG,0.28
23,TATATTAA,0.232
24,GCAACCGC,0.0753
25,GAATTGTA,0.151

row,Sequence,PBM E-score
1,CATGTATA,0.141
2,AGGACAGC,0.078
3,CGCTATGC,-0.215
4,CCAATTCC,0.0443
5,GTGACGAA,-0.0509
6,ACTGGACT,0.105
7,ACGAGGCG,0.0795
8,AATTGTGC,0.0159
9,CTAGACAA,0.305
10,ACGAGACA,0.275
11,CTGTCCTC,0.197
12,GCGCGCGC,0.333
13,AAATTGTT,0.143
14,CGGCCCAG,-0.186
15,CGGGACAC,0.376
16,AGTCTCCG,0.159
17,CCGGGACA,0.457
18,CACATCTA,0.0157
19,AGGTAACA,0.113
20,CTATTCTC,-0.0396
21,CGACGACA,0.17
22,GATGGACA,0.443
23,GATGACAC,0.06
24,AAATGACA,0.278
25,TGTACACA,0.279

row,Sequence,PBM E-score
1,AATTAGTC,0.272
2,TCCTTAGA,0.117
3,TGGACACA,0.427
4,ACGTAGCG,-0.138
5,AACATGAT,0.173
6,GCCTTTCA,-0.179
7,AGTACAAT,0.29
8,ACTTTGTG,0.0353
9,CTCTATGC,-0.0926
10,TCCACGGA,0.299
11,ACAAGGAC,0.358
12,CGCTACCG,0.00385
13,GCACCCAC,-0.091
14,AAATCTGT,0.138
15,AGTAACGC,-0.119
16,AATAGGAA,0.102
17,CGGGGCCA,-0.157
18,ACAATTGC,0.191
19,AGAAGAGC,-0.0669
20,ACGGACGA,0.0949
21,AATGTCTA,0.454
22,AGACCCTG,-0.165
23,AGCCATCC,-0.277
24,AAATTTGT,0.363
25,ACCGACAA,0.268

row,Sequence,PBM E-score
1,ACATATCA,0.319
2,GATGGAAA,-0.126
3,CAGACACG,0.147
4,GTACCTGA,0.149
5,TGGGAGAA,-0.209
6,GACACACC,0.235
7,CCCTAAAC,-0.171
8,ATGTCTGG,0.323
9,CGTGTCGC,0.202
10,GGGACAAC,0.375
11,TCCGGACA,0.453
12,AGGGTAAG,0.00826
13,TGCAGACA,0.33
14,ACGCAAGA,0.0419
15,ACATACCG,0.114
16,ATAGTCTA,-0.0808
17,CAATGTCC,0.47
18,GAGACACA,0.272
19,AGGACGTC,0.177
20,CGTACATA,0.296
21,ATTGTCCC,0.462
22,TGACAAAA,0.402
